Here are results for 40 compounds from PubChem BioAssay (Tox21).

The structures appear in SMILES notation. Unmarked numbers belong to inactive results. Entries that show only a call come without a potency. The source made the active and inactive calls. Calls come from the whole dose curve; as a rule, active = well fitted activation curve with a large enough effect in the repeat runs; inconclusive = weak or mixed curves; inactive = flat fitted curve, though single readings scatter.

A short description of this assay: A CellTox Green Cytotoxicity Assay to monitor cytotoxicity in HepG2 cells - 0 hour (AID 1224882). Note: nearly all actives have a fitted effect of over 35% in size. To be noted: CellTox Green fluorescence; series mostly up to 76.8 µM; cytotoxicity: at the top concentration. An excerpt: National Center for Advancing Translational Sciences [NCATS]
NIH Chemical Genomics Center [NCGC]
U.S. Environmental Protection Agency [EPA]
National Institutes of Environmental Health Sciences [NIEHS]
National Toxicology Program [NTP]
Cell-based models are critical for drug discovery. Determining the natural cytotoxic effects resulting from test compounds is an essential research activity. A CellTox Green Cytotoxicity Assay to monitor cytotoxicity in real time of continues cell culture during 40 hours of the compound treatment was used to screen Tox21 10K library compounds in HepG2 cells. CellTox Green Cytotoxicity Assay is a nonlytic, homogeneous, biofluorescent method to measure cytotoxicity in cell culture after experimental manipulation. The assay system uses a proprietary asymmetric cyanine dye that is excluded from viable cells but preferentially stains the dead cell's DNA. […] Viable cells produce no appreciable increases in fluorescence. Therefore, the fluorescence signal produced by the binding interaction with dead cell DNA is proportional to cytotoxicity.
The mixture of HepG2 cell suspension and reagents were dispensed at 600cells/6 ul/well in 1536-well tissue culture treated black solid bottom plates using a Multidrop dispenser. After the assay plates were incubated at a 37 C/5% CO2 incubator for 5 hours, 23 nL of compounds dissolved in DMSO, positive and negative controls was transferred to the assay plate by a pintool work station. The plates were incubated at 37 C for 40 hours. The fluorescence intensity were measured at 0h, 8h, 16h, 24h, 32h and 40h time points using ViewLux plate reader during compound treatment.
For the compound `CC1=C(/C=C/C(C)=C/C=C/C(C)=C/C(=O)O)C(C)(C)CCC1`, the Potency result is “inactive”.
In the case of `COc1ccccc1O`, the Potency result was “inactive”.
`CN(C)Cc1cc(CN(C)C)c(O)c(CN(C)C)c1`: the Potency entry was “inactive”.
Take `C/C=C/c1ccc(O)c(OC)c1`: the Potency result is “inactive”.
For `CCOC(=O)C(C)(C)Oc1ccc(Cl)cc1`, the Potency result was “inactive”.
On to `COc1ccc(O)cc1`, for which the Potency result is “inactive”.
For `CCCCOC(=O)CCCCCCCCC(=O)OCCCC`, the Potency entry is “inactive”.
Turning to `CCCCOCCOCCSC#N`, the Potency result was “inactive”.
On the same count and under the same terms, as for `CC(=O)Oc1ccccc1C(=O)O`, the entry is “inactive”; as for `Cc1cccc2ccccc12`, “inactive”; as for `CC(=O)OC/C=C(C)/C=C/C=C(C)/C=C/C1=C(C)CCCC1(C)C`, “inactive”.
Take `COCC(C)N` (stereo not given): the Potency result was “inactive”.
Still for that read-out and setting: in the case of `Cc1cnc(NC(=O)C2=C(O)c3ccccc3S(=O)(=O)N2C)s1` it was “inactive”; in that of `COC(=O)c1ccc(C=O)cc1`, “inactive”.
`CCCCCCCCCCCCCC(=O)OC(C)C`: the Potency entry is “inactive”.
Consider `CC(O)COc1ccccc1` (stereo not given), for which the Potency entry was “inactive”.
Same read-out and setting: in the case of `CCCCCCCCCCCCCCCCCC(=O)OCC(O)CO` (stereo not given) it was “inactive”; in that of `C#C[C@]1(O)CC[C@H]2[C@@H]3CCC4=CC(=O)CC[C@@H]4[C@H]3CC[C@@]21CC`, “inactive”.
On to `CN/C(=C\[N+](=O)[O-])NCCSCc1ccc(CN(C)C)o1`, for which the Potency result is “inactive”.
`NC(=O)c1ccc([N+](=O)[O-])cc1Cl`: the Potency entry is “inactive”.
Regarding `CCOCCO`, the Potency result was “inactive”.
In the case of `CCCCOCCOCCOC(C)=O`, the Potency entry was “inactive”.
The same measure, in the same setting: as for `O=c1c(-c2ccc(O)cc2)coc2cc(O)cc(O)c12`, the entry is “inactive”; as for `COC(=O)c1ccc(O)cc1`, “inactive”.
With `C1CNCCN1`, the Potency entry is “inactive”.
Same read-out and setting: as for `Oc1cccc(O)c1`, the entry is “inactive”; as for `NC(=O)NO`, “inactive”; as for `O=C1OC(c2ccc(O)cc2)(c2ccc(O)cc2)c2ccccc21`, “inactive”.
Turning to `CCN1CCCC1=O`, the Potency entry is “inactive”.
Regarding `O=[N+]([O-])c1ccc(O)cc1`, the Potency entry was “inactive”.
As to `COc1ccccc1NC(=O)CC(C)=O`, the Potency result was “inactive”.
As for `O=C(O)CN(CC(=O)O)CC(=O)O`, the Potency result is “inactive”.
As for `CC(C)Cc1ccc(C(C)C(=O)O)cc1` (stereo not given), the Potency result is “inactive”.
Still for that read-out and setting: as for `COC(=O)C1CCC(C(=O)OC)CC1` (stereo not given), the entry is “inactive”; as for `Nc1ccc(N=Nc2ccccc2)c(N)n1`, “inactive”.
Consider `CC(C)CC(C)CC(O)CC(C)C` (stereo not given), for which the “cytotoxicity” value was -0.668%.
For the compound `N[C@@H](Cc1c[nH]c2ccccc12)C(=O)O`, the Potency entry is “inactive”.
As to `C[C@]12CC[C@@H]3c4ccc(O)cc4C[C@@H](CCCCCCCCCS(=O)CCCC(F)(F)C(F)(F)F)[C@H]3[C@@H]1CC[C@@H]2O` (stereo not given in full), the Potency result is “inactive”.
Consider `OC[C@@H](O)[C@@H](O)[C@H](O)[C@H](O)CO`, for which the Potency result is “inactive”.
In the case of `CCCCNC(=O)NS(=O)(=O)c1ccc(N)cc1`, the Potency entry is “inactive”.
